From PubChem BioAssay (EPA / NIEHS)
Inconclusive results are not listed. The source made the active and inactive calls. The calls were made as follows, unless noted: active = hit-call score of the fitted dose curve at least 0.9, where 1 is the maximum; inactive = score below 0.9.

What was measured:
[1] = read-out: Interleukin-1 alpha (IL1a), IL1A (gene 3552); assay: BSK_LPS_IL1a: BioMAP Diversity Plus: LPS Assay for Interleukin-1 alpha (IL1a) Biomarker Activity (AID 2283080); details: primary human HUVEC with PBMC; actives raise or lower the signal
Summary of the method: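 Readout is IL-1a level by ELISA, 24 h post-dose, fitted as gain or loss relative to DMSO. System: LPS-activated human primary co-culture of vascular endothelium and peripheral blood mononuclear cells, with parallel SRB total-protein cytotoxicity.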

[2] = read-out: Monocyte Chemoattractant Protein-1 (MCP1), CCL2 (gene 6347); assay: BSK_LPS_MCP1: BioMAP Diversity Plus: LPS Assay for Monocyte Chemoattractant Protein-1 (MCP1) Biomarker Activity (AID 2283081); details: primary human HUVEC with PBMC; actives raise or lower the signal;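 as to AC50: co-culture stimulated with LPS; secreted MCP-1 protein quantified by ELISA in culture supernatant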
Summary of the method: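 Secreted MCP-1 read by ELISA at 24 h post-dosing in an LPS-activated co-culture of endothelial cells with peripheral blood mononuclear cells. Fits run in both directions, DMSO as baseline; parallel SRB staining tracks overt cytotoxicity.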

[3] = BSK_LPS_PGE2: BioMAP Diversity Plus: LPS Assay for Prostaglandin E2 (PGE2) Biomarker Activity (AID 2283082); details: primary human HUVEC with PBMC; actives raise or lower the signal;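 as to AC50: secreted prostaglandin E2 measured by ELISA in LPS-stimulated co-culture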
Summary of the method: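 LPS-activated HUVEC/PBMC co-culture; cmpd dosed, 24 h; PGE2 by ELISA; bidirectional fit vs DMSO; SRB (0.1%, TCA-fixed, 560 nm) in parallel plates for overt cytotox.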

[4] = read-out: Macrophage colony-stimulating factor (MCSF), CSF1 (gene 1435); assay: BSK_LPS_MCSF: BioMAP Diversity Plus: LPS Assay for Macrophage colony-stimulating factor (MCSF) Biomarker Activity (AID 2283083); details: primary human HUVEC with PBMC; actives raise or lower the signal
Summary of the method: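 Bidirectional fitting against DMSO was applied to M-CSF levels read by ELISA at 24 h post-dose. The system pairs human umbilical vein endothelium with peripheral blood mononuclear cells; parallel SRB staining tracked cytotoxicity.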

[5] = read-out: Tissue Factor, F3 (gene 2152); assay: BSK_LPS_TissueFactor: BioMAP Diversity Plus: LPS Assay for Tissue Factor Biomarker Activity (AID 2283084); details: primary human HUVEC with PBMC; actives raise or lower the signal
Summary of the method: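 Compound was added to an endothelial cell/PBMC co-culture, and after 24 h tissue factor (CD142) was read by ELISA. Gain or loss of signal was fitted against a DMSO baseline, and parallel SRB staining (560 nm) tracked overt cytotoxicity.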

[6] = read-out: Tumor necrosis factor (Homo sapiens) (UniProt P01375); assay: BSK_LPS_TNFa: BioMAP Diversity Plus: LPS Assay for Tumour Necrosis Factor alpha (TNFa) Biomarker Activity (AID 2283085); details: primary human HUVEC with PBMC; actives raise or lower the signal
Summary of the method: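 Read-out is ELISA of TNFa in primary human endothelial cell–PBMC co-cultures at 24 h after compound. Activity in either direction was fitted against DMSO.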

[7] = read-out: Vascular cell adhesion molecule 1 (VCAM1), VCAM1 (gene 7412); assay: BSK_LPS_VCAM1: BioMAP Diversity Plus: LPS Assay for Vascular cell adhesion molecule 1 (VCAM1) Biomarker Activity (AID 2283086); details: primary human HUVEC with PBMC; actives raise or lower the signal
Summary of the method: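 HUVEC + PBMC co-culture, LPS system; compound 24 h; VCAM-1 by ELISA; bidirectional fit vs DMSO control; parallel SRB (0.1%, TCA-fixed, 560 nm) for cytotoxicity.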

CD38, CD38 (gene 952) = assay: BSK_SAg_CD38: BioMAP Diversity Plus: SAg Assay for CD38 Biomarker Activity (AID 2283087); details: primary human HUVEC with PBMC; actives raise or lower the signal
Summary of the method: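 Human HUVEC plus PBMC co-culture stimulated with superantigen; CD38 measured by ELISA 24 h after chemical dosing. Fluorescence read-out, bidirectional fit against DMSO; cytotoxicity tracked in parallel by SRB and Alamar Blue.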

CD40, CD40 (gene 958) = assay: BSK_SAg_CD40: BioMAP Diversity Plus: SAg Assay for CD40 Biomarker Activity (AID 2283088); details: primary human HUVEC with PBMC; actives raise or lower the signal
Summary of the method: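 CD40 is measured by fluorescence ELISA in an endothelial/PBMC primary human co-culture at 24 h post-dose. Fitting is bidirectional, DMSO baseline. Parallel SRB staining (560 nm) flags cytotoxicity.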

CD69, CD69 (gene 969) = assay: BSK_SAg_CD69: BioMAP Diversity Plus: SAg Assay for CD69 Biomarker Activity (AID 2283089); details: primary human HUVEC with PBMC; actives raise or lower the signal;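 as to AC50: cell surface CD69 protein quantified by ELISA with fluorescence detection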
Summary of the method: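 Primary human vascular co-culture (umbilical vein endothelium with peripheral blood mononuclear cells) exposed to test chemical for 24 h. CD69 levels quantified by fluorescence ELISA; DMSO served as negative control for bidirectional fitting.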

[8] = read-out: Monocyte Chemoattractant Protein-1 (MCP1), CCL2 (gene 6347); assay: BSK_SAg_MCP1: BioMAP Diversity Plus: SAg Assay for Monocyte Chemoattractant Protein-1 (MCP1) Biomarker Activity (AID 2283090); details: primary human HUVEC with PBMC; actives raise or lower the signal
Summary of the method: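 MCP-1 levels in the endothelial–PBMC SAg co-culture were quantified by ELISA at 24 h post-dosing; both increases and decreases versus DMSO scored. Cytotoxicity monitored by SRB total protein in parallel cultures.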

[9] = read-out: E-selectin (Homo sapiens) (UniProt P16581); assay: BSK_SAg_Eselectin: BioMAP Diversity Plus: SAg Assay for Eselectin Biomarker Activity (AID 2283091); details: primary human HUVEC with PBMC; actives raise or lower the signal
Summary of the method: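 Cell-surface E-selectin is read by ELISA at 24 h in the SAg co-culture of HUVEC and PBMC. Curves are fitted in both directions relative to DMSO. Parallel SRB total-protein staining tracks overt toxicity.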

[10] = read-out: Monokine induced gamma interferon (MIG), CXCL9 (gene 4283); assay: BSK_SAg_MIG: BioMAP Diversity Plus: SAg Assay for Monokine induced gamma interferon (MIG) Biomarker Activity (AID 2283092); details: primary human HUVEC with PBMC; actives raise or lower the signal
Summary of the method: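 Endothelial cells and PBMC were co-cultured, exposed to test chemicals, and sampled 24 h later. MIG was measured by ELISA, and responses were fitted in both directions relative to DMSO.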

[11] = BSK_SAg_PBMCCytotoxicity: PBMC Cytotoxicity Assessment in the BioMAP Diversity Plus: SAg Assay (AID 2283093); details: primary human HUVEC with PBMC;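 also: PBMC viability measured as Alamar Blue reduction fluorescence at 546/580 nm; fitted both ways against DMSO so a hit may be loss or gain of signal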;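 as to AC50: PBMC superantigen activated with SEB plus TSST-1 one hour after compound addition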
Summary of the method: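 Human umbilical vein endothelial cells co-cultured with PBMC; PBMC (75,000/well) pre-treated with compound 1 h, then activated with SEB and TSST-1 (20 ng/mL final each) for 90 h. Alamar Blue added 6 h, fluorescence 546/580 nm; bidirectional fit versus DMSO.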

[12] = read-out: Interleukin-8 (IL8), CXCL8 (gene 3576); assay: BSK_SAg_IL8: BioMAP Diversity Plus: SAg Assay for Interleukin-8 (IL8) Biomarker Activity (AID 2283094); details: primary human HUVEC with PBMC; actives raise or lower the signal
Summary of the method: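 ELISA read-out of IL-8 in a primary human vascular co-culture (umbilical vein endothelium plus PBMC), taken 24 h after compound addition. Values derive from bidirectional fits against DMSO negative controls.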

[13] = BSK_SAg_Proliferation: Cell Proliferation Assessment in the BioMAP Diversity Plus: SAg Assay (AID 2283095); details: primary human HUVEC with PBMC;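 also: relative cell number as total protein by SRB absorbance in sub-confluent culture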
Summary of the method: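 Cells (endothelium plus PBMC, human primary) were dosed with chemical, cultured 96 h, fixed in 10% TCA and stained with 0.1% SRB. Absorbance at 560 nm gave relative protein, fitted bidirectionally relative to DMSO.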

[14] = BSK_SAg_SRB: Viability Assessment in the BioMAP Diversity Plus: SAg Assay (AID 2283096); details: primary human HUVEC with PBMC;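 also: cells read one day after compound addition; hits may be either gain or loss of signal compared with DMSO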
Summary of the method: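 Endothelial/PBMC primary human co-culture; compound 24 h; fix 10% TCA, stain 0.1% SRB, A560; protein content as cytotoxicity proxy; bidirectional curve fit, DMSO = baseline.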

[15] = target: human CYP19A1, CYP19A1 (gene 1588) (UniProt P11511); assay: NVS_ADME_hCYP19A1: NovaScreen (NVS) CYP450-related Enzyme Activity (ADME) Assay for human CYP19A1 (AID 2283098; active = hit-call score of the fitted dose curve at least 0.9, where 1 is the maximum)
Sequence of human CYP19A1, CYP19A1 (gene 1588) (P11511 whole entry, looked up): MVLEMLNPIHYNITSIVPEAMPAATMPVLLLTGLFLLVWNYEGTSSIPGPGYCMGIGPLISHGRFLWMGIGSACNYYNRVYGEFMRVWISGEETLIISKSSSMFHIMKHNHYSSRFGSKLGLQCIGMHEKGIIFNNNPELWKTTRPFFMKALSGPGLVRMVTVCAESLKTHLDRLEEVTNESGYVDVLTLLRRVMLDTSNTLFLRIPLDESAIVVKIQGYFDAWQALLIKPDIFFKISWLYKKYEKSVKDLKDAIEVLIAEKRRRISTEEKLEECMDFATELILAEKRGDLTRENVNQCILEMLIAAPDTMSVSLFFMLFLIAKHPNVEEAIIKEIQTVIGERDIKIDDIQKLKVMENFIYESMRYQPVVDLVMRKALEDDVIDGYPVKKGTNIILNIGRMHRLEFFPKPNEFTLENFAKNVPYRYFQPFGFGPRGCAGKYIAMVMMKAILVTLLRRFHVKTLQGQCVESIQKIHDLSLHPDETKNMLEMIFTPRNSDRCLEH
Summary of the method: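 Cell-free enzyme assay with recombinant protein and a specific fluorogenic substrate, read by fluorescence intensity 0.5 h after dosing. Primary screen ran in duplicate at 10 uM; actives were retested in concentration series. Loss of signal versus acetonitrile baseline.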

[16] = target: human CYP2A6, CYP2A6 (gene 1548) (UniProt P11509); assay: NVS_ADME_hCYP2A6: NovaScreen (NVS) CYP450-related Enzyme Activity (ADME) Assay for human CYP2A6 (AID 2283099; active = hit-call score of the fitted dose curve at least 0.9, where 1 is the maximum)
Sequence of human CYP2A6, CYP2A6 (gene 1548) (P11509 whole entry, looked up): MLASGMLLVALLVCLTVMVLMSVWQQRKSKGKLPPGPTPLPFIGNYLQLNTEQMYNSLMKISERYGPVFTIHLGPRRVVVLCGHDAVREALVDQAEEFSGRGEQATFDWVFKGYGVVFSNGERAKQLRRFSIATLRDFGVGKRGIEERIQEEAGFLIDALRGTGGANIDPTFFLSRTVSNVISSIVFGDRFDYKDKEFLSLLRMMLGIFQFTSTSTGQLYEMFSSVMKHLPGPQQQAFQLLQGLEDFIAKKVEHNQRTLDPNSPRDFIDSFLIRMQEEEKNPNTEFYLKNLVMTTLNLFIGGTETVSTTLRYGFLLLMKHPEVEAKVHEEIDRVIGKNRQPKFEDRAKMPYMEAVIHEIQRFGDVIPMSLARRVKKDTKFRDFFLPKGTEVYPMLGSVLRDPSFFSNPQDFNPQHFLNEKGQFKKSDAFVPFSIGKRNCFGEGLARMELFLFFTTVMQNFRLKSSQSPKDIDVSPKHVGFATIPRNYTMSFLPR
Summary of the method: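 Compounds screened at 10 uM (duplicate) and, if active, titrated to a 20 uM top concentration against insect-cell-expressed CYP2A6. Loss of fluorescent product signal after 0.5 h, relative to acetonitrile baseline, indicates inhibition.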

Sequence of E-selectin (Homo sapiens) (P16581 whole entry, looked up): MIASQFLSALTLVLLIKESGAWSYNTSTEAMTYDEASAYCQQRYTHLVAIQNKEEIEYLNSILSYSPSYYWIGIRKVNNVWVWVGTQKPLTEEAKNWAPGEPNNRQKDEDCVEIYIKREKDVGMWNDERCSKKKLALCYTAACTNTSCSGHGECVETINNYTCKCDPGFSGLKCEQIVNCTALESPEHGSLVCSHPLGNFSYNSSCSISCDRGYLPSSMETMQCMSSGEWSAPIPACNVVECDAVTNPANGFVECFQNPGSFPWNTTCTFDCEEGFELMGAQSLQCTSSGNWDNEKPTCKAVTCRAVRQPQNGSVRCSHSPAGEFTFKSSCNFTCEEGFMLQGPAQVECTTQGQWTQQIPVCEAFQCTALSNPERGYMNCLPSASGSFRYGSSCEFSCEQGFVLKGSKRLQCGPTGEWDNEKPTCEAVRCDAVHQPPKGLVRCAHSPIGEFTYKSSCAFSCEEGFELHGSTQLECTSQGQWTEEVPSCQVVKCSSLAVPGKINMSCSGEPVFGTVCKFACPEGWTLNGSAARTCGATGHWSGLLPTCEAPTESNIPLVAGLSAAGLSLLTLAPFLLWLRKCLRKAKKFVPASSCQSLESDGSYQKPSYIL
Sequence of Tumor necrosis factor (Homo sapiens) (P01375 whole entry, looked up): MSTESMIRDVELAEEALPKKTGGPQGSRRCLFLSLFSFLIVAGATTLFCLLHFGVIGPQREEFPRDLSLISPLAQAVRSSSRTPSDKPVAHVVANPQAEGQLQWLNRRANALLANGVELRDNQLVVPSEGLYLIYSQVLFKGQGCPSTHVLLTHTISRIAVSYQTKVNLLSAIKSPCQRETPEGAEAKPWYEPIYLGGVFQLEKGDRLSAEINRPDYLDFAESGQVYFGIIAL

With `N#CN` the outcome [1] was “inactive”, the outcome [2] was “inactive” and the outcome [3] was “inactive”. The outcome [4] was “inactive”, the outcome [5] was “inactive” and the outcome [6] was “inactive”. The outcome [7] was “inactive”, the outcome (CD38, CD38 (gene 952)) was “inactive” and the outcome (CD40, CD40 (gene 958)) was “inactive”. For the same compound, the outcome (CD69, CD69 (gene 969)) was “inactive”, the outcome [8] was “inactive” and the outcome [9] was “inactive”. The outcome [10] was “inactive”, the outcome [11] was “inactive” and the outcome [12] was “inactive”. The outcome [13] was “inactive” and the outcome [14] was “inactive”.

In the case of `CNC(=O)CSP(=S)(OC)OC`, the outcome [1] is reported as “inactive”, the outcome [2] is reported as “inactive” and the outcome [3] is reported as “inactive”. The outcome [4] was “inactive”, the outcome [5] was “inactive” and the outcome [6] was “inactive”. For the same compound, the outcome [7] was “inactive”, the outcome (CD38, CD38 (gene 952)) was “inactive” and the outcome (CD40, CD40 (gene 958)) was “inactive”. For the same compound, the outcome (CD69, CD69 (gene 969)) was “inactive”, the outcome [8] was “inactive” and the outcome [9] was “inactive”. The outcome [10] was “inactive”, the outcome [11] was “inactive” and the outcome [12] was “inactive”. The outcome [13] was “inactive”, the outcome [14] was “inactive” and the outcome [15] was “inactive”. For the same compound, the AC50 [16] was 4.5 µM (active).

With `CCOC1Oc2ccc(OS(C)(=O)=O)cc2C1(C)C` (configuration not stated) the outcome [1] was “inactive”, the outcome [2] was “inactive” and the outcome [3] was “inactive”. The outcome [4] was “inactive”, the outcome [5] was “inactive” and the outcome [6] was “inactive”. The outcome [7] was “inactive”, the outcome (CD38, CD38 (gene 952)) was “inactive” and the outcome (CD40, CD40 (gene 958)) was “inactive”. The AC50 (CD69, CD69 (gene 969)) was 18.4 µM (active), the outcome [8] was “inactive” and the AC50 [9] was 23.5 µM (active). For the same compound, the outcome [10] was “inactive”, the AC50 [11] was 25.9 µM (active) and the AC50 [12] was 10.1 µM (active). The outcome [13] was “inactive” and the outcome [14] was “inactive”.

For `CC1(c2ccc(Oc3ccccc3)cc2)OC(=O)N(Nc2ccccc2)C1=O` (configuration not stated), the outcome [1] was “inactive”, the AC50 [2] was 29.5 µM (active) and the AC50 [3] was 6.92 µM (active). For the same compound, the AC50 [4] was 20 µM (active), the AC50 [5] was 28.4 µM (active) and the outcome [6] was “inactive”. The AC50 [7] was 20 µM (active), the AC50 (CD38, CD38 (gene 952)) was 19.9 µM (active) and the AC50 (CD40, CD40 (gene 958)) was 15.8 µM (active). For the same compound, the AC50 (CD69, CD69 (gene 969)) was 20 µM (active), the AC50 [8] was 19.8 µM (active) and the AC50 [9] was 15.6 µM (active). The AC50 [10] was 34.1 µM (active), the outcome [11] was “inactive” and the AC50 [12] was 11.8 µM (active). For the same compound, the AC50 [13] was 16.9 µM (active) and the AC50 [14] was 30.3 µM (active).

With `COC(=O)c1ccccc1CS(=O)(=O)NC(=O)Nc1nc(OC)cc(OC)n1` the outcome [1] was “inactive”, the outcome [2] was “inactive” and the outcome [3] was “inactive”. The outcome [4] was “inactive”, the outcome [5] was “inactive” and the outcome [6] was “inactive”. The outcome [7] was “inactive”, the outcome (CD38, CD38 (gene 952)) was “inactive” and the outcome (CD40, CD40 (gene 958)) was “inactive”. For the same compound, the AC50 (CD69, CD69 (gene 969)) was 5.03 µM (active), the outcome [8] was “inactive” and the outcome [9] was “inactive”. For the same compound, the outcome [10] was “inactive”, the outcome [11] was “inactive” and the outcome [12] was “inactive”. For the same compound, the outcome [13] was “inactive” and the outcome [14] was “inactive”.
